# Tb PYK inh = inhibitors of Trypanosoma brucei pyruvate kinase | TbPYK enzyme, Kinase-Glo Plus ATP luminescence, 45 min | Potency, µM (series often up to 76.8 µM), inactives show at the top dose activity, negative = inhibition, hits mostly inhibitors | 0.12% of 410,000 active; also: potency is read from the fitted curve at half-maximal effect; % is scaled to controls: 0 for no effect and ±100 for the full control effect; nearly all actives have a fitted effect of over 50% in size
#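 Enzyme and substrate buffer are dispensed first and compound is pin-transferred. ADP at 130 uM final then starts the reaction, which runs 45 min at room temperature. Detection reagent is added for 10 min before luminescence is imaged.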
# Shiga inhibitor = blocks Shiga toxin action in Vero cells. Vero cells, Shiga toxin protein synthesis inhibition reporter. inhibition, % at 38.7 µM. 9.2% of 290,000 active. AID 2315; in the data active = inhibition mostly above about 28%, no sharp cut-off; inactive = mostly below about 43%; also: 0% is about no effect
# Giardia FBPA inh-1 = inhibitors of Giardia lamblia fructose-1,6-bisphosphate aldolase; 0.71% of 290,000 active; Potency, µM (titrated, usually from 59.6 µM), for inactives: at the highest dose activity, negative = inhibition, hits mostly inhibitors; purified Giardia FBPA; A8B2U2; also: potency is read from the fitted curve at half-maximal effect; % is scaled to controls: 0 for no effect and ±100 for the full control effect; nearly all actives have a fitted effect of over 55% in size
# Target sequence (A8B2U2 whole entry, looked up): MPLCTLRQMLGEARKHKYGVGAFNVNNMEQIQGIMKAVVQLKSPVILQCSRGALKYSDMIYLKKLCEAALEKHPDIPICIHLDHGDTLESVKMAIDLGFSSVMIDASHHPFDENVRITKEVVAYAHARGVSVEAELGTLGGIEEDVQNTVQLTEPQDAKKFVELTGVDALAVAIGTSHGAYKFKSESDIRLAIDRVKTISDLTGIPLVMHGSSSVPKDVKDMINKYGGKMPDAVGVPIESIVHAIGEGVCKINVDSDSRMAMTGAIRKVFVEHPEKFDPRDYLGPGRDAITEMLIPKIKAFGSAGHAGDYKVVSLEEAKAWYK
#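 40 nM FBPA preincubated 10 min at RT with compound (up to 57.5 uM final), then substrate plus GAPDH/TPI/NAD/arsenate coupling and diaphorase/resazurin added. Fluorescence read after 20 min at RT, 525/598 nm.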
# Cycloheximide cs = counter-screen for Shiga toxin inhibitors: cycloheximide protein synthesis inhibition; cell reporter, cycloheximide protein synthesis inhibition counterscreen; max response, %; 12% of 300,000 active; in the data active = max response mostly above about 13%, no sharp cut-off; inactive = mostly below about 14%; also: read at 38.3 µM for the half of the compounds with a filed dose; 0% is about no effect
# LmPK inhibitor = inhibitors of Leishmania mexicana pyruvate kinase; Q27686; purified LmPK, Kinase-Glo ATP luminescence, 1 h; Potency, µM (top dose mostly 57.5 µM), for the others: top-dose activity change, negative = inhibition, actives largely listed as inhibitors; 0.37% of 290,000 active; AID 1721; also: potency is read from the fitted curve at half-maximal effect; % is scaled to controls: 0 for no effect and ±100 for the full control effect
#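 Screened at intermediate enzyme activity to detect both inhibitors and activators: LmPK at 0.1 nM, with a 0.5 nM enzyme column as activation reference. PEP 0.5 mM, ADP 0.1 mM; ATP detected by luminescence after 1 h.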
# RE007 growth inh = less growth of the S. pombe RE007 Vpr strain. S. pombe RE007 Vpr strain, BacTiter-Glo ATP luminescence, 24 h. Potency, µM (doses to about 92.2 µM), inactives show at the highest dose activity change, negative = less growth, most hits filed as inhibitors. 0.21% of 360,000 active; active = well fitted falling curve with a large enough effect; inconclusive = small, poorly fitted or top-dose-only effect; inactive = no such curve, though single readings can be large or run the other way; also: potency is read from the fitted curve at half-maximal effect; % is scaled to controls: 0 for no effect and ±100 for the full control effect; nearly all actives have a fitted effect of over 50% in size
#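 Fission yeast strain RE007, carrying one chromosomally integrated HIV-1 vpr copy, was seeded at OD 0.01 in PMG+AL medium with 23 nL pinned compound. After 24 h at 30 °C and 99% humidity, viability was read by BacTiter-Glo luminescence.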
# Giardia growth = blocks growth of Giardia lamblia trophozoites. Potency, µM (titrated, usually from 57.5 µM), for the others: at the top dose activity change, negative = inhibition, usual class: inhibitors. Giardia lamblia trophozoite growth inhibition. shares compounds with Giardia FBPA inh-1. 5% of 1,500 active. AID 2785;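 also: potency is read from the fitted curve at half-maximal effect; trophozoites exposed to compound for 48 h at 37 °C; % is scaled to controls: 0 for no effect and ±100 for the full control effect; nearly all actives have a fitted effect of over 70% in size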
# Mammalian tox = toxic to mammalian cells in Giardia aldolase counter-screen | shares compounds with Giardia FBPA inh-1 | mammalian cell viability counter-screen, qHTS | Potency, µM (highest dose often 57.5 µM), for the others: at the top dose viability change, negative = toxicity, actives largely listed as inhibitors | 4% of 1,500 active;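 also: Chinese hamster ovary cells used as mammalian cytotoxicity surrogate; viability measured as cellular ATP by luminescence; potency is read from the fitted curve at half-maximal effect; compound exposure lasted 48 h before reading; % is scaled to controls: 0 for no effect and ±100 for the full control effect; nearly all actives have a fitted effect of over 60% in size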
# Giardia FBPA inh-2 = confirmation of Giardia fructose-bisphosphate aldolase inhibitors. purified Giardia aldolase enzyme activity, qHTS. shares compounds with Giardia FBPA inh-1. AID 2787. 5% of 1,500 active. Potency, µM (highest dose often 57.5 µM), without a hit: top-dose activity change, negative = inhibition, hits mostly inhibitors; also: potency is read from the fitted curve at half-maximal effect; % is scaled to controls: 0 for no effect and ±100 for the full control effect; nearly all actives have a fitted effect of over 45% in size
# Rabbit aldolase = selectivity test for Giardia aldolase inhibitors: rabbit aldolase; Potency, µM (series often up to 57.5 µM), for the others: at the highest dose activity, negative = inhibition, most hits filed as inhibitors; shares compounds with Giardia FBPA inh-1; 4% of 1,500 active; AID 2794; Rabbit muscle FBPA enzyme inhibition, selectivity counter-screen; also: potency is read from the fitted curve at half-maximal effect; % is scaled to controls: 0 for no effect and ±100 for the full control effect; nearly all actives have a fitted effect of over 60% in size
# Target sequence (P00883 whole entry, looked up): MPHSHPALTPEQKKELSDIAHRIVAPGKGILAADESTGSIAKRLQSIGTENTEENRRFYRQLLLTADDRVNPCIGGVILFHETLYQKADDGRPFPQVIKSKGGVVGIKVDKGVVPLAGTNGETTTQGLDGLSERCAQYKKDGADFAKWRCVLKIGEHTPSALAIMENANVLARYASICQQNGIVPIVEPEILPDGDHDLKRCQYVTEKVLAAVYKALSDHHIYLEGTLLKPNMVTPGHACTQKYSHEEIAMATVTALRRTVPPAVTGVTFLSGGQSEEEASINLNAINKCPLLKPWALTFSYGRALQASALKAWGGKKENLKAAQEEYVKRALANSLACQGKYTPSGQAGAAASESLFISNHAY
# GAPDH coupling = GAPDH inhibition flagged for Giardia aldolase hits; Potency, µM (doses to about 57.5 µM), inactives show at the top dose activity change, negative = inhibition, actives largely listed as inhibitors; AID 2795; 6% of 1,500 active; shares compounds with Giardia FBPA inh-1; GAPDH coupling enzyme counterscreen, biochemical, qHTS; also: potency is read from the fitted curve at half-maximal effect; % is scaled to controls: 0 for no effect and ±100 for the full control effect; nearly all actives have a fitted effect of over 55% in size
# An asterisk follows results filed as active; ? = inconclusive; · = no result given; ! = not confirmed by another sample; [ ] = dose if it differs, or a comment. The entries come from a sample that favours hits as a whole. Unless noted, calls follow the shape of the dose curve; as a rule, active = well fitted curve in the direction sought with a large enough effect; inconclusive = small, poorly fitted or top-dose-only effect, or another doubt; inactive = no such curve, though single readings can be large; an effect the other way counts as inactive or inconclusive.
SMILES,Tb PYK inh,Shiga inhibitor,Giardia FBPA inh-1,Cycloheximide cs,LmPK inhibitor,RE007 growth inh,Giardia growth,Mammalian tox,Giardia FBPA inh-2,Rabbit aldolase,GAPDH coupling
CN1CCc2c(sc(/N=C/c3c[nH]c4ccccc34)c2C#N)C1,-11.8%,12.6,17.7µM*,9.6,-8.8%,-4.9%,13.6%[10.4 µM],-16.2%,-25.1%,-19.4%,?
CC1CC(C)CN(C(=O)CCNS(=O)(=O)c2cccs2)C1 (stereo unspecified),-2.0%,1.9,-4.5%,-2.8,-0.8%,-18.7%,·,·,·,·,·
COc1cccc2c1C(=O)c1c(O)c3c(c(O)c1C2=O)C[C@](O)(C(=O)CO)C[C@@H]3O[C@H]1C[C@H](N)[C@@H](O)[C@H](C)O1,5.3%,·,·,·,·,·,·,·,·,·,·
CCCCCCCCCCCCCCCCN,1.6%,·,·,·,·,·,·,·,·,·,·
COc1ccccc1C(=O)Nc1ccc2oc(-c3cccc4c(Br)cccc34)nc2c1,-6.8%,·,·,·,·,·,·,·,·,·,·
C=CCn1c(=N)c(C(=O)NCCCOC)cc2c(=O)n3cccc(C)c3nc21,2.0%,-2.8,-14.1%,-4.1,6.7%,0.4%,·,·,·,·,·
O=C(O)CNC(=O)CC1S/C(=N/N=C2\CSC(=O)N2)NC1=O (stereo unspecified),-1.9%,-8.8,5.61µM*,-3.7,26.7%,9.6%,12.7%[38.3 µM],4.5%,-10.3%,7.6%,-8.4%
COC(=O)Oc1nsnc1N1CCOCC1,-39.5%,-1.7,14.1µM*,-1.7,-3.4%,-10.8%,-28.0%,9.6%,-12.6%,?,?
CCOC(=O)c1ccccc1NC(=O)COC(=O)CC(C)(C)CC1=NS(=O)(=O)c2ccccc2N1,11.0%,·,·,·,·,·,·,·,·,·,·
O=C(/C=C/c1ccccc1)Nc1cccc(C(=O)N2CCCCC2)c1,1.5%,·,·,·,·,-6.3%,·,·,·,·,·
COc1ccc2cc3cc(C(=O)N4CCN(c5ccccc5F)CC4)oc3nc2c1,-6.7%,·,·,·,·,·,·,·,·,·,·
CCN1CCc2c(sc(NC(=O)C3CCCCC3)c2C(=O)OC)C1,-2.2%,-4.5,17.8µM*,-3.7,-1.6%,8.1%,-15.6%,-10.8%,4.6%,13.2%,5.7%
O=S(=O)(c1ccccc1)N1N=C(c2cccs2)CC1c1cccc(O)c1 (stereo unspecified),3.0%,-8.5,·,-1.8,-1.6%,-3.4%,·,·,·,·,·
O=S(=O)(c1ccc(F)cc1)N1CCN(CC(O)COc2ccccc2F)CC1 (stereo unspecified),-0.8%,-4.7,28.2µM*,4.2,2.0%,-2.6%,?,-15.2%,1.7%,0.7%,6.9%
COc1ccc(N2CCN(C(=O)CSc3nnc(C)c(=O)[nH]3)CC2)cc1,-5.7%,19.1,12.6µM*,3.7,21.1%,-7.7%,-12.4%,7.6%,-8.3%,11.0%,6.5%
CC(C)C(NC(=O)c1c(F)cccc1F)C(=O)N1CCN(c2ncccn2)CC1 (stereo unspecified),0.0%,·,·,·,·,15.2%,·,·,·,·,·
O=C(CSc1nnc(-c2cccnc2)o1)Nc1ccccc1Br,5.0%,-5.1,-5.4%,-5.0,5.4%,-12.2%,·,·,·,·,·
CCC(C)[C@H](NC(=O)[C@@H]1Cc2ccccc2CN1)C(=O)NCc1ccc(OC)cc1 (stereo partly specified),7.1%,-4.7,14.1µM*,-0.4,-5.4%,-19.1%,-29.8%,14.2%,8.1%,2.2%,10.7%
CCCNC(=O)c1cc(C2CCCCN2C(=O)CCCc2ccccc2)on1 (stereo unspecified),3.0%,·,·,·,·,5.7%,·,·,·,·,·
S=C(Nc1ccccn1)c1ccccn1,?,71.1*!,3.15µM*,42.3*,?,-5.2%,-9.4%[38.3 µM],12.6µM*,?,-28.5%,?
N/C(=N\OC(=O)COc1cc(Cl)c(Cl)cc1Cl)c1ccncc1,-2.7%,30.2,8.1%,10.1,1.7%,18.1%,·,·,·,·,·
CCCCc1nc2c(c3c1C[C@H](C)OC3)CN(C(=O)COC)CC2,·,·,5.6%[12.9 µM],·,-2.4%[11.5 µM],·,·,·,·,·,·
C=CCNC(=S)NN=C1CCC(c2ccccc2)CC1 (stereo unspecified),0.0%,34.9,7.94µM*,-1.5,5.4%,6.1%,6.7%[38.3 µM],?,-25.7%,5.2%,1.6%
CC(C)OCCCNC(=O)c1ccncc1,0.6%,7.1,1.4%,-4.9,-7.7%,8.2%,·,·,·,·,·
Cn1c(SCC(=O)c2ccc(O)c(O)c2)nnc1-c1cccs1,-4.6%,11.3,5µM*,26.0*,-3.4%,-10.5%,10.1%[38.3 µM],-26.8%,?,-8.5%,-10.4%
SMILES,Tb PYK inh,Shiga inhibitor,Giardia FBPA inh-1,Cycloheximide cs,LmPK inhibitor,RE007 growth inh,Giardia growth,Mammalian tox,Giardia FBPA inh-2,Rabbit aldolase,GAPDH coupling
COc1ccc(C(=O)Nc2ccc(N3CCCC3)cc2)cc1Br,-23.3%,17.4,4.9%,12.3,2.9%,-13.9%,·,·,·,·,·
O=C(Nc1nnc(C2=COCCO2)o1)c1ccc(Cc2ccccc2)cc1,6.5%,-10.9,17.7µM*,-1.9,0.0%,3.8%,?,-3.2%,2.2%,8.4%,-3.1%
CC(=O)O[C@@H]1C(=O)O[C@H]2[C@@H]1OC(=O)[C@@H]2OC(C)=O,1.2%,·,·,·,·,·,·,·,·,·,·
N/C(=N/OCC(=O)Nc1cccc2ccccc12)c1nonc1N,0.9%,-8.0,-1.3%,-1.7,0.4%,-8.0%,·,·,·,·,·
CCC(=O)N1CCc2cc(S(=O)(=O)NC(CC(C)C)C(=O)Nc3cccc(C)c3C)ccc21 (stereo unspecified),-1.3%,·,·,·,·,·,·,·,·,·,·
CN1CCc2c(sc(NC(=O)c3cc(Cl)sc3Cl)c2C(N)=O)C1,1.4%,30.2*,31.6µM*,25.4*,-2.5%,-4.7%,-65.0%,?,3.7%,2.2%,0.4%
Cc1cc(C)nc(SCC(=O)c2ccc(O)c(O)c2)n1,-6.3%,11.3,11.2µM*,10.8,6.8%,-1.1%,-24.9%,8.7%,-21.3%,-15.9%,-11.8%
COc1ccc(-n2nnnc2SCC(=O)c2ccc(O)c(O)c2)cc1,-6.0%,-1.9,?,0.7,4.6%,6.0%,-3.1%[38.3 µM],?,-25.0%,-10.6%,-31.8%
c1ccc2[nH]c(SN3CCOCC3)nc2c1,·,-5.0,3.55µM*,3.9,12.9%,·,?,-3.8%,3.4%,-21.2%,?
CCSS(=O)(=O)c1cccc2cccnc12,10µM*,11.2,15.8µM*,1.1,47.3%,5.62µM*,-17.9%[10.4 µM],-4.1%,-10.0%,?,?

# High-throughput results (PubChem)
